Inconclusive results are not listed. Activity calls are given as the source filed them. Calls come from the whole dose curve; as a rule, active = well fitted activation curve with a large enough effect; inconclusive = small, poorly fitted or top-dose-only effect; inactive = no such curve, though single readings can be large or run the other way.
Potency is the fitted concentration of half-maximal effect.

Chain of Cellular tumor antigen p53 (Homo sapiens) (P04637 whole entry, looked up): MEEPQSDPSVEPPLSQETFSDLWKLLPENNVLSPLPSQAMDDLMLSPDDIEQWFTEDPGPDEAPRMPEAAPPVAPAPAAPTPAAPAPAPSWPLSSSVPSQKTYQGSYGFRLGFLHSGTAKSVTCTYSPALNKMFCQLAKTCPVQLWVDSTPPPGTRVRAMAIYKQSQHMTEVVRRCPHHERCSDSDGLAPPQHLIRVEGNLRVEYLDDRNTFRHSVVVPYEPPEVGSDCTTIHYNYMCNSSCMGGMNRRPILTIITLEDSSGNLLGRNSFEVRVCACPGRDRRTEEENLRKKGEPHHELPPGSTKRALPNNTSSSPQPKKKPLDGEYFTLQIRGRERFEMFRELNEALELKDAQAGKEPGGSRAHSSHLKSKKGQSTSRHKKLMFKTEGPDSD

The target of this test is Cellular tumor antigen p53 (Homo sapiens) (UniProt P04637). Description: Primary qHTS for small molecule compounds that upregulate eGFP-tagged delta133p53alpha (in N-terminal) cells. (AID 2060322).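 For activation: cells pre-induced with doxycycline then dosed without doxycycline; series mostly up to about 56 µM; 0% = DMSO vehicle and 100% = reference activator.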 Note: nearly all actives have a fitted effect of over 75% in size. The conditions noted are these: NCI-H358 eGFP-delta133p53alpha fluorescence, 24 h; activation: hits give high values. The method, boiled down:
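NCI-H358 cells pre-induced 24 h with 10 ng/ml doxycycline for eGFP-delta133p53alpha, plated dox-free and exposed 24 h at 37C to titrated compounds. Fixed, Hoechst-stained; gated GFP peak intensity by laser scanning cytometry, normalized to DMSO (0%) and 57.5 uM 5-azacytidine (100%).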
(In general: In qHTS, concentration-response curves come from the screen itself.)
Consider `Cc1c(-c2ccccc2)oc2c(C(=O)OCCN3CCCCC3)cccc2c1=O`, for which the activation is -16.7% (inactive).
Consider `NC[C@H]1O[C@H](O[C@H]2[C@H](O)[C@@H](O[C@H]3O[C@H](CO)[C@@H](O)[C@H](N)[C@H]3O)[C@H](N)C[C@@H]2N)[C@H](N)[C@@H](O)[C@@H]1O`, for which the activation was -10.7% (inactive).
For `CCn1c(-c2nc3cc(C(=O)N4CCC[C@@H](N)C4)cc(OC)c3n2C)cc2ccccc21`, the activation was -14.5% (inactive).
As to `CCC(C)(CN(C)C)OC(=O)c1ccccc1` (stereo not given), the activation was -10.9% (inactive).
Take `O=c1[nH]c2ccccc2c(=O)n1CCCl`: the activation is 6.21% (inactive).
Turning to `N=C(N)c1ccc(OCCCOc2ccc(C(=N)N)cc2)cc1`, the activation was -15.9% (inactive).
For the compound `NCc1ccc(S(N)(=O)=O)cc1`, the activation was -15.9% (inactive).
Take `CC(C)(C)[N+]([O-])=Cc1ccc(S(=O)(=O)O)cc1S(=O)(=O)O`: the activation was -9.61% (inactive).
For the compound `CCn1c(=O)c2c(nc(C=Cc3ccc(OC)c(OC)c3)n2C)n(CC)c1=O`, the activation was -8.1% (inactive).
Regarding `CCNC(=O)Nc1ccc(Oc2ncnc(N)c2C=NOC)cc1Cl`, the activation was -10.2% (inactive).
As for `C[C@H]1C[C@H]2[C@@H]3CCC4=CC(=O)C=C[C@]4(C)[C@@]3(Cl)[C@@H](O)C[C@]2(C)[C@@]1(O)C(=O)CO`, the activation was -4.18% (inactive).
As to `COc1ccc(OC(=O)N(CC(=O)O)Cc2ccc(OCCc3nc(-c4ccccc4)oc3C)cc2)cc1`, the activation is -10.7% (inactive).
For `CCC(CN)=C(c1ccccc1)c1ccccc1`, the activation was -4.18% (inactive).
Consider `Cc1c(N(C)CS(=O)(=O)O)c(=O)n(-c2ccccc2)n1C`, for which the activation is -7.34% (inactive).
In the case of `O=C(CCCl)NCc1ccccc1`, the activation is -0.565% (inactive).
With `CCCN1CCCC[C@H]1C(=O)Nc1c(C)cccc1C`, the activation was 9.6% (inactive).
With `CC(=O)N1CCN(c2ccc(OCc3nn(C)c(C)c3-c3cccc4c(CCCOc5cc(C)c(Cl)c(C)c5)c(C(=O)O)n(Cc5cccnc5)c34)cc2)CC1`, the activation was -5.22% (inactive).
Turning to `CC1CCc2c(N3CCC(O)CC3)c(F)cc3c(=O)c(C(=O)O)cn1c23` (stereo not given), the activation is 5.02% (inactive).
For `CC=C(C(=CC)c1ccc(O)cc1)c1ccc(O)cc1`, the activation was -4.09% (inactive).
As for `O=C1NC(=O)C(=Cc2cccc(C(F)(F)F)c2)S1`, the activation is 2.49% (inactive).
Still for that read-out and setting: the result for `CC(=O)NC(=O)c1ccccc1O` reads 1.69% (inactive); that for `O=C(O)CCCc1ccccc1`, 20.9% (inactive).
The same measure, in the same setting: in the case of `C=C1C[C@@]2(O)O[C@@]3(C[C@H]2C(C)C)[C@H](C)CC[C@H]13` it was 18.1% (inactive); in that of `COc1cc(S(N)(=O)=O)cc(C(=O)O)c1OC`, -2.82% (inactive).
On to `CCN[C@@H]1C[C@H](N)[C@@H](OC2OC(CN)=CCC2N)[C@H](O)[C@H]1O[C@H]1OC[C@](C)(O)[C@H](NC)[C@H]1O` (stereo not given in full), for which the activation was 1.67% (inactive).
Turning to `CCOCCOC(=O)/C=C/c1ccc(OC)cc1`, the activation was -3.95% (inactive).
Consider `CC(C)(O)Cn1c(NC(=O)c2ccc(-c3cn[nH]c3)s2)nc2cc(CN3CCOCC3)ccc21`, for which the Potency is 3.85 µM (active).
With `COC(=O)c1cc(Cl)ccc1OC`, the activation was 2.51% (inactive).
With `Cc1cc(NS(=O)(=O)c2ccc(N)cc2)nc(C)n1`, the activation is -13.4% (inactive).
On to `CCCCCCCCCCC(CO)CCCCCCCC` (stereo not given), for which the activation was 16.4% (inactive).
Take `O=C(O)CCC(=O)OC[C@@H](NC(=O)C(Cl)Cl)[C@H](O)c1ccc([N+](=O)[O-])cc1`: the activation was 15.1% (inactive).
The same measure, in the same setting: in the case of `N#C/C(=C1\SCC(c2ccccc2Cl)S1)n1ccnc1` (stereo not given) it was 5.08% (inactive); in that of `Oc1cccc(O)c1`, -16.4% (inactive).
Regarding `CCCCN1CCCC1C(=O)Nc1c(C)cc(C)cc1C` (stereo not given), the activation is 27.6% (inactive).
Take `NC(=O)C1(N2CCCCC2)CCN(CCCC(=O)c2ccc(F)cc2)CC1`: the activation was 14.2% (inactive).
Consider `Cc1ccc(C(=O)NCCCCCC(=O)Nc2ccccc2N)cc1`, for which the activation is 11.2% (inactive).
`O=S(=O)(N=Cc1c(O)ccc2ccccc12)c1cccs1`: the activation is 11.3% (inactive).
On to `O=C(O)c1ccccn1`, for which the activation was 17.6% (inactive).
Take `CC1(C)[C@@H](OC(=O)CCC(=O)O)CC[C@]2(C)[C@H]3C(=O)C=C4[C@@H]5C[C@@](C)(C(=O)O)CC[C@]5(C)CC[C@@]4(C)[C@]3(C)CC[C@@H]12`: the activation was 0.565% (inactive).
Turning to `O=C(Oc1ccccc1C(=O)O)c1ccccc1O`, the activation is -5.02% (inactive).

For the origin of these results see PubChem BioAssay (NCATS).
